This passage reports outcome and AC50 results from PubChem BioAssay (EPA / NIEHS).

The source made the active and inactive calls. How the source made its calls: active means hit-call score of the fitted dose curve at least 0.9, where 1 is the maximum; inactive means score below 0.9.

A short description of assay [1]: ATG_CRE_CIS: Attagene CIS-FACTORIAL HepG2 Assay for human cAMP Responsive Element (CRE) binding protein 3 (AID 2282926). As to conditions: HepG2 CRE cis-reporter, Attagene multiplexed mRNA; actives raise or lower the signal. In a few lines: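 HepG2 cells transiently transfected with cis-element-driven multiple reporter transcription units; CRE reporter mRNA measured 24 h after dosing by RT-PCR, 6-FAM labelling, HpaI digestion and capillary electrophoresis. Bidirectional fit versus DMSO baseline.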

The target of assay [2] is CCAAT/enhancer-binding protein beta (Homo sapiens) (UniProt P17676). The assay can be described thus: ATG_C_EBP_CIS: Attagene CIS-FACTORIAL HepG2 Assay for human CCAAT/Enhancer Binding Protein (C/EBP) beta (AID 2282927). As to conditions: HepG2 Attagene cis-factorial transcription factor reporter; actives raise or lower the signal. In a few lines:
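HepG2 transiently transfected with multiplexed reporter units under cis-regulatory promoters reporting endogenous C/EBPb activity. After 24 h exposure, reporter mRNA assayed by RT-PCR, fluorescent labelling, HpaI digestion and capillary electrophoresis; bidirectional fitting versus DMSO.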

Assay [3] in a line: ATG_CMV_CIS: Attagene CIS-FACTORIAL HepG2 Assay for human CMV (Internal Marker) (AID 2282928).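 Further: endpoint acts as a background internal control marker rather than a target.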 To be noted: HepG2 CMV promoter reporter, transcription factor profiling; actives raise or lower the signal. The method, boiled down: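 After transient transfection of HepG2 with reporter transcription units driven by cis-regulatory promoters, cells receive test chemical for 24 h. Labeled reporter amplicons, digested with HpaI, are sized and quantified by capillary electrophoresis against DMSO.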

A short description of assay [4]: ATG_DR4_LXR_CIS: Attagene CIS-FACTORIAL HepG2 Assay for human Liver X Receptor (LXR), DR4 submotif (AID 2282929). To be noted: HepG2 Attagene DR4 cis-reporter, mRNA transcription; actives raise or lower the signal. The method, boiled down:
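HepG2, transient MRTU transfection, cis-element (DR4) promoter; 24 h compound exposure; total RNA → oligo(dT) RT → PCR → 6-FAM primer extension → HpaI cut → CE. Gain/loss vs DMSO, bidirectional fit.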

Assay [5] is described as follows: ATG_AP_1_CIS: Attagene CIS-FACTORIAL HepG2 Assay for human Activator Protein 1 (AP-1) (AID 2282931). To be noted: HepG2 Attagene cis-factorial AP-1 reporter mRNA; actives raise or lower the signal. The method, boiled down:
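Transient MRTU transfection of HepG2 → 24 h chemical treatment → RNA isolation, RT-PCR, 6-FAM labelling, HpaI digest → capillary electrophoresis. Fit: bidirectional, DMSO negative control.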

Assay [6] can be described thus: ATG_AP_2_CIS: Attagene CIS-FACTORIAL HepG2 Assay for human Activator Protein 2 (AP-2) (AID 2282932). As to conditions: HepG2 AP-2 cis-reporter, Attagene transcription factor profiling; actives raise or lower the signal. The method, boiled down: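 HepG2 cells transiently transfected with cis-element reporter units and exposed for 24 h. Reporter mRNA measured by RT-PCR, FAM labelling, HpaI digestion and capillary electrophoresis. Changes in either direction fitted relative to DMSO.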

Assay [7] is described as follows: ATG_BRE_CIS: Attagene CIS-FACTORIAL HepG2 Assay for human Bone Morphogenetic Protein (BMP) Response Element (BRE) (AID 2282933). As to conditions: HepG2 BMP response element reporter, Attagene transcription factor profiling; actives raise or lower the signal. In a few lines: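 A HepG2 multiplex reporter system measured inducible reporter mRNA 24 h post-dosing. Detection: RT-PCR, 6-FAM primer extension, HpaI digestion, capillary electrophoresis. Activity fitted bidirectionally relative to DMSO.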

For assay [8], the target named is Retinoic acid receptor alpha (Homo sapiens) (UniProt P10276). The assay can be described thus: ATG_DR5_RAR_CIS: Attagene CIS-FACTORIAL HepG2 Assay for human Retinoic Acid Receptor Alpha (RARE), DR5 submotif (AID 2282934). To be noted: HepG2 Attagene cis-factorial RARE DR5 reporter, mRNA; actives raise or lower the signal. In a few lines: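 HepG2 cells transiently transfected with multiplexed reporter units; DR5 cis-element drives reporter through endogenous transcription factors. After 24 h dosing, reporter mRNA quantified by RT-PCR, fluorescent labeling, HpaI digestion and capillary electrophoresis; bidirectional fitting versus DMSO.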

Assay [9] has as its target Transcription factor E2F1 (Homo sapiens) (UniProt Q01094). The assay can be described thus: ATG_E2F_CIS: Attagene CIS-FACTORIAL HepG2 Assay for human E2F Transcription Factor 1 (AID 2282935). As to conditions: HepG2 Attagene cis-reporter, E2F reporter RNA transcripts; actives raise or lower the signal. The method, boiled down: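 Endogenous E2F1 activity read through cis-promoter reporter units transfected into HepG2. After 24 h compound treatment, reporter mRNA measured by RT-PCR, HpaI digestion and capillary electrophoresis. Bidirectional fit versus DMSO.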

Retinoic acid receptor alpha (Homo sapiens), sequence (P10276 whole entry, looked up): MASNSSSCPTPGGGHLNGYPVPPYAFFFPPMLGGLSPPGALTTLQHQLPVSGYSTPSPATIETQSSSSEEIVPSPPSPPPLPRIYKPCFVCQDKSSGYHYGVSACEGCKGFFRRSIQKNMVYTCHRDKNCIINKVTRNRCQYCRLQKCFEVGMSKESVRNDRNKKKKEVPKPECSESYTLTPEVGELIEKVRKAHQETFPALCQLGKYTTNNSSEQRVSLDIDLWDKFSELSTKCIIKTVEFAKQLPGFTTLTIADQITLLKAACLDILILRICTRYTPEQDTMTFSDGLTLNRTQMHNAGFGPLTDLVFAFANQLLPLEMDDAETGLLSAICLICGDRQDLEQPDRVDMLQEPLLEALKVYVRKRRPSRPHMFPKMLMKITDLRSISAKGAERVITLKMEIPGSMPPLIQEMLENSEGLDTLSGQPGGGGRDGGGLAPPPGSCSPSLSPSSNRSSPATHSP
CCAAT/enhancer-binding protein beta (Homo sapiens), sequence (P17676 whole entry, looked up): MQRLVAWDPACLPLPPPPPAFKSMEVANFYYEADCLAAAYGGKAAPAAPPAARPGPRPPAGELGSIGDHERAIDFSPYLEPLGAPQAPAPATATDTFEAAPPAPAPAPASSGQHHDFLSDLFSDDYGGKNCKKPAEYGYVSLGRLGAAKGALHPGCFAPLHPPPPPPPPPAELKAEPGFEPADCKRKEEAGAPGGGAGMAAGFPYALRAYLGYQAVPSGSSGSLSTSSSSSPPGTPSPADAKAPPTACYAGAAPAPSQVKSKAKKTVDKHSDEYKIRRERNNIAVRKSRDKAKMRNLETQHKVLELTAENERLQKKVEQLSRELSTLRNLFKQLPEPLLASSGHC
Transcription factor E2F1 (Homo sapiens), sequence (Q01094 whole entry, looked up): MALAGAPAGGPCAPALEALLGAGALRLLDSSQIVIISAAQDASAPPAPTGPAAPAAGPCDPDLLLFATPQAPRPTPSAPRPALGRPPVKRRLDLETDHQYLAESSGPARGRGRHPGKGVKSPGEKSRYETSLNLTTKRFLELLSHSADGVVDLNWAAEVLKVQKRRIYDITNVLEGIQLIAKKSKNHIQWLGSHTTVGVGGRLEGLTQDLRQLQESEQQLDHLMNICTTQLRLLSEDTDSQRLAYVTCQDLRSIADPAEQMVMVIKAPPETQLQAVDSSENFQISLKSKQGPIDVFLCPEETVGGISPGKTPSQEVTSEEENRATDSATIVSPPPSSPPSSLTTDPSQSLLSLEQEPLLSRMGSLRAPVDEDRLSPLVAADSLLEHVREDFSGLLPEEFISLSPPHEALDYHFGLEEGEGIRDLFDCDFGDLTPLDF

Regarding `CCCCNC(=O)NS(=O)(=O)c1ccc(N)cc1`, the compound was called inactive in [1], in assay [2], in assay [3], in [4], in assay [5] and in assay [6]. Further, the call in assay [7], in assay [8] and in assay [9] was inactive.
As to `O=C(O)c1ccc(C(=O)O)cc1`, the compound was called inactive in assay [1], in assay [2], in assay [3], in assay [4], in assay [5] and in [6]. Further, the result in [7] and in assay [9] was inactive.
For orientation: AC50 means the concentration at which the activity in the assay is half-maximal. Take `CC1CC(OC(=O)c2ccccc2O)CC(C)(C)C1` (stereo not given): the compound was classed as inactive in assay [1], in assay [2], in [4], in assay [6], in assay [7] and in assay [8]. Further, the outcome in [9] was inactive. Besides, the AC50 in assay [3] is 100 µM (active); in assay [5], 69.4 µM (active).
For the compound `Cc1cccc(Nc2ccccc2C(=O)O)c1C`, the call in assay [1], in assay [2], in assay [3], in assay [4], in assay [5] and in assay [6] was inactive. Further, the compound was classed as inactive in assay [7], in assay [8] and in assay [9].
